Assay [1] concerns the target T1, Inhibitor of nuclear factor kappa-B kinase subunit epsilon (Homo sapiens) (UniProt Q14164).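 Note: reported values are averaged percent inhibition figures against human IKKε.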
T1 sequence (whole entry): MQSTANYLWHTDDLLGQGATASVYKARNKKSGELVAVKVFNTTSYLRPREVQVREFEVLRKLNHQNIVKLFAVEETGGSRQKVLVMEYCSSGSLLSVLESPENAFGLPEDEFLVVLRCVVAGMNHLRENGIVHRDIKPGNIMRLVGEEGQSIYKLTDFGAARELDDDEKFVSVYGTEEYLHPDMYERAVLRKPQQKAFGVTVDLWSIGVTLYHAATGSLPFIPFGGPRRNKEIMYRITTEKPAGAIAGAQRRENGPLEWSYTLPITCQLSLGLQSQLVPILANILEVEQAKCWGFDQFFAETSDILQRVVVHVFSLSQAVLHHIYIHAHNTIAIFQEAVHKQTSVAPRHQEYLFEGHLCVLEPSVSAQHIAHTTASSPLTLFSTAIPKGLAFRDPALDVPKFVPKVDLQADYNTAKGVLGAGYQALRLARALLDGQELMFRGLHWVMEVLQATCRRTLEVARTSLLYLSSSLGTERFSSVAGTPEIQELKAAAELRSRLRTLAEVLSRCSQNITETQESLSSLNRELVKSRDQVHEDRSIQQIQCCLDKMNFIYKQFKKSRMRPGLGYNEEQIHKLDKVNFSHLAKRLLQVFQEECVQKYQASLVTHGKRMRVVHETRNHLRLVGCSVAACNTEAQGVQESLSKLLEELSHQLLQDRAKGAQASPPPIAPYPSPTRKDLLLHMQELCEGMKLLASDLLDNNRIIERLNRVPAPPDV
The settings on record: at 1 µM.

For assay [2], the target named is T2, Serine/threonine-protein kinase Nek1 (Homo sapiens) (UniProt Q96PY6).
T2 sequence (whole entry): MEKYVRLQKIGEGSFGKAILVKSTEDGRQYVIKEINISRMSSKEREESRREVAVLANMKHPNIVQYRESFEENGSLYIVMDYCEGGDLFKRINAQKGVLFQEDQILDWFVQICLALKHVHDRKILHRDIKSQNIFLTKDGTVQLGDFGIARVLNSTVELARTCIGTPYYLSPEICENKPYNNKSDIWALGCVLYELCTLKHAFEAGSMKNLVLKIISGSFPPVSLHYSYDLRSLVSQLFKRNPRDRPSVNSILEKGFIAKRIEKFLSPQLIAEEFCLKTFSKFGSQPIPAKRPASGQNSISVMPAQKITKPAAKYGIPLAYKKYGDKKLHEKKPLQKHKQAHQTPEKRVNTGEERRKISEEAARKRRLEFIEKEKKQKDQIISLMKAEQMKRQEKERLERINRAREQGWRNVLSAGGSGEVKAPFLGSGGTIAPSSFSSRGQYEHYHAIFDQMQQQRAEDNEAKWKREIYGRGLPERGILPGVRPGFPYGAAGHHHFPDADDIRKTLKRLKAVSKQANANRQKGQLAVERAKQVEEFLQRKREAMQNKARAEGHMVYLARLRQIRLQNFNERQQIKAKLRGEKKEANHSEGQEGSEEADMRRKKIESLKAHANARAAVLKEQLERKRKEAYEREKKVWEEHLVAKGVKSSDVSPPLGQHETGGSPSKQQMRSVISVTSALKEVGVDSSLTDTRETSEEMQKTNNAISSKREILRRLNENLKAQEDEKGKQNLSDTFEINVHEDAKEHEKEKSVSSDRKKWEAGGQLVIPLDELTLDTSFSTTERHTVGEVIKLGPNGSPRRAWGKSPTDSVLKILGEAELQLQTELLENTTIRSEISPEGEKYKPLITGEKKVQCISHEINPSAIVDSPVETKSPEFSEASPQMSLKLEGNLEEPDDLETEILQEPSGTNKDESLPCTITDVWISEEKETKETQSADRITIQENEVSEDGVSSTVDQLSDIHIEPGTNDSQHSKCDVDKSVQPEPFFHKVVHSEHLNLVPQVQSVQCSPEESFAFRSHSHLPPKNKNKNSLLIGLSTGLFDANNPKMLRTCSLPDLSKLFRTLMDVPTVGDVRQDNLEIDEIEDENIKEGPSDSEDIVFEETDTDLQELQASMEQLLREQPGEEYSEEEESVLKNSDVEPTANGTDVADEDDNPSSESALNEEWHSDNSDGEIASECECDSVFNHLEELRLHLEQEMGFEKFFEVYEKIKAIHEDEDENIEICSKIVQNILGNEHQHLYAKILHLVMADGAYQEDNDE
The settings on record: at 0.1 µM.

Assay [3] deals with T2, Serine/threonine-protein kinase Nek1 (Homo sapiens). The settings on record: at 1 µM.
Assay [4] has as its target T3, Serine/threonine-protein kinase Nek2 (Homo sapiens) (UniProt P51955).
T3 sequence (whole entry): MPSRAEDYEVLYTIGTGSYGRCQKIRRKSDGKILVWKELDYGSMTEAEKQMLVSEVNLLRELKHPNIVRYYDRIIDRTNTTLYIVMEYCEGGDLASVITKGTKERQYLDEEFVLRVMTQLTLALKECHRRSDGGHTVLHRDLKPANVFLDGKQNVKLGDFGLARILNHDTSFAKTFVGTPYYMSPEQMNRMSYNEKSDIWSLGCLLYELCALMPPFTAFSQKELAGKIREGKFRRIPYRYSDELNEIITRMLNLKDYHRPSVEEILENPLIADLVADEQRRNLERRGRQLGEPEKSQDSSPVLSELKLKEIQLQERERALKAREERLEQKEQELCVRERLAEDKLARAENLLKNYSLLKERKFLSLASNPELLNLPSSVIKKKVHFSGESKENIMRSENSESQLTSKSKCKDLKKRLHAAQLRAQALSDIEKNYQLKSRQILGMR
The settings on record: at 0.1 µM.

In assay [5] the target is T3, Serine/threonine-protein kinase Nek2 (Homo sapiens). Particulars: at 1 µM.
The target of assay [6] is Serine/threonine-protein kinase Nek6 (Homo sapiens) (UniProt Q9HC98). The settings on record: at 0.1 µM.
Assay [7] shares this target. The settings on record: at 1 µM.
For assay [8], the target named is Serine/threonine-protein kinase Nek7 (Homo sapiens) (UniProt Q8TDX7). The settings on record: at 0.1 µM.
Assay [9] shares this target. The settings on record: at 1 µM.
Assay [10] has as its target T4, Serine/threonine-protein kinase Nek9 (Homo sapiens) (UniProt Q8TD19).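 Note: reported value is the mean percent inhibition of NEK9.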
T4 sequence (whole entry): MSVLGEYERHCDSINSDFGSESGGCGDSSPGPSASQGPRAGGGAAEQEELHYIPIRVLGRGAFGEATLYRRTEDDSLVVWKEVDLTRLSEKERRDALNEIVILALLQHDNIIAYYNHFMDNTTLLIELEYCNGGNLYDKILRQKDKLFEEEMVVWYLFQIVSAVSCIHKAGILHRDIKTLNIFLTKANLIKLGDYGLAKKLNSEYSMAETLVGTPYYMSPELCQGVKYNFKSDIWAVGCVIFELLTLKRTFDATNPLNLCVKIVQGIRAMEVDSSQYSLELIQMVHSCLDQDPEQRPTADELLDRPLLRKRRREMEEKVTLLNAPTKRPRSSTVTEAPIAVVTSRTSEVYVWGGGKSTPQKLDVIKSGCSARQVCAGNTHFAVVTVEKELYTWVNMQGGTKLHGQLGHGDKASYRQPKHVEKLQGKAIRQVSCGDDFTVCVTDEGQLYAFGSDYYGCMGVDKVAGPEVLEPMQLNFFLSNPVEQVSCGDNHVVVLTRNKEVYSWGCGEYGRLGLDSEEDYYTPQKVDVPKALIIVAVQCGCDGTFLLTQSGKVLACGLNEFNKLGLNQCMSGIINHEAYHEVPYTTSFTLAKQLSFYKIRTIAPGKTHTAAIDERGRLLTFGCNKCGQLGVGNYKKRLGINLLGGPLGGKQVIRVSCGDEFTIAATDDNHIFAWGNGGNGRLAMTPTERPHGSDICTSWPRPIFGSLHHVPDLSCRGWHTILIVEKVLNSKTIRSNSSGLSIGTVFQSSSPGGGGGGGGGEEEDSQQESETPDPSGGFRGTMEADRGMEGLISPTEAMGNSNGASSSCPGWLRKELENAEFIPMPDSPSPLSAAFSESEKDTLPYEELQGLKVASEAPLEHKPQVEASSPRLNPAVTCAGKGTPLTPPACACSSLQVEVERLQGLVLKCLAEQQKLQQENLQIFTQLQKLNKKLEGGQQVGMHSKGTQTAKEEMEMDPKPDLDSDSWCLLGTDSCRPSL
Particulars: at 0.1 µM.

Molecules are shown by their SMILES.

Serine/threonine-protein kinase Nek6 (Homo sapiens), sequence (Q9HC98 whole entry): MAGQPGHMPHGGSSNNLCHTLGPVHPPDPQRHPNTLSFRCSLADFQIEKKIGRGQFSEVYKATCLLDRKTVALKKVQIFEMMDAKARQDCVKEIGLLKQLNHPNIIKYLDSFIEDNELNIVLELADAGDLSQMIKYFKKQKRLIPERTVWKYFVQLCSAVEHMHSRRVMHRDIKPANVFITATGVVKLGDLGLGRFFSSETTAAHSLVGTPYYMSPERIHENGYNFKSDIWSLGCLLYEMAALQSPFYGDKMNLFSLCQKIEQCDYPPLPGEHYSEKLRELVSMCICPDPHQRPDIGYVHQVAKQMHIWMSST
Serine/threonine-protein kinase Nek7 (Homo sapiens), sequence (Q8TDX7 whole entry, looked up): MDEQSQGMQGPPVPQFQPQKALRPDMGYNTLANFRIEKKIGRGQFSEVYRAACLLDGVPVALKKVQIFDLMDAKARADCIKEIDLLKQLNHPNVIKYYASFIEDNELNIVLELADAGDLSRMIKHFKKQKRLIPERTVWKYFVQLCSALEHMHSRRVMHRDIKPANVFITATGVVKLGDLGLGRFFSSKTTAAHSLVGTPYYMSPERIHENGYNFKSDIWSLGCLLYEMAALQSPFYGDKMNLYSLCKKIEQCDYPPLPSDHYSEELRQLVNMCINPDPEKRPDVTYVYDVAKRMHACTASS

What is called inhibition is the drop in the measured response relative to a control, in per cent. Take `COc1ccc(CNC(=O)c2ccc(-c3cc(-c4nnc(C)o4)ccc3C)cc2)cc1`: the inhibition was 3.56% in assay [1]; 3.38% in assay [2]; 1.51% in assay [3]; 1.12% in [4]; 3.44% in assay [5]; -0.69% in [6]. The inhibition is 4.26% in assay [7], 1.72% in assay [8], -1.14% in assay [9] and 1.2% in [10].

As to `CN(C)CCOc1ccc(-c2nc(-c3ccncc3)c(-c3ccc4c(c3)CC/C4=N\O)[nH]2)cc1`, the inhibition in assay [1] came out at 7.42%; in assay [2], 0.81%; in assay [3] it was 5.31%; in [4] it was 2.72%; in assay [5] it was 4.52%; in assay [6], 3.81%. The inhibition in assay [7] came out at 0.68%; in [8] it was 1.62%; in assay [9], 2.67%; in assay [10] it was 4.08%.

On to `CCCN(CCS(C)(=O)=O)Cc1ccc(-c2ccc3ncnc(Nc4ccc(OCc5cccc(F)c5)c(Cl)c4)c3c2)o1`, for which the inhibition is 1.08% in assay [1]; 2.4% in assay [2]; 2.96% in [3]; 3.32% in assay [4]; 3.71% in assay [5]; -0.2% in [6]. The inhibition in assay [7] was 0.97%; in [8] it was 3.69%; in [9], 3.24%; in assay [10] it was 6.94%.

Consider `[O-][S+]1CCN(Cc2ccc(-c3ccc4ncnc(Nc5ccc(OCc6cccc(F)c6)c(Cl)c5)c4c3)o2)CC1`, for which the inhibition in assay [1] amounted to 7.12%; in assay [2], 1.83%; in assay [3], 3.84%; in assay [4], 6.03%; in assay [5] it was 7.92%; in [6], 12.5%. For the same compound, the inhibition in [7] is 1.99%; in [8], 2.99%; in [9] it was 8.43%; in assay [10], 12.2%.

`CC1=C(C(=O)Nc2cc(Cl)c3[nH]ncc3c2)C(c2ccc(C(F)(F)F)cc2)CC(=O)N1` (stereo not given): the inhibition in [1] was determined as 5.11%; in assay [2] it was 2.99%; in [3] it was 3.61%; in assay [4], 4.1%; in assay [5] it was 4.83%; in [6], 2.7%. Further, the inhibition in assay [7] was 2.6%; in [8], 4.35%; in assay [9], 3.32%; in assay [10], 5.83%.

Regarding `Cc1ccc(O)cc1Nc1ccnc2cc(-c3ccccn3)ccc12`, the inhibition in assay [1] stood at 4.69%; in [2], 2.99%; in [3], 2.32%; in [4], 5.83%; in [5], 4.75%; in assay [6], 5.8%. The inhibition in assay [7] is -1.66%; in [8], 3.67%; in assay [9] it was 3.3%; in assay [10], 2.78%.

Take `COc1ccc2c(-c3ccnc(Nc4cccc(OC(F)(F)F)c4)n3)cnn2n1`: the inhibition in [1] was found to be 26.7%; in [2] it was 3.61%; in assay [3], 6.35%; in assay [4], 5.13%; in assay [5] it was 4.77%; in assay [6], 3.21%. In addition, the inhibition amounted to 4.5% in assay [7], 3.37% in assay [8], 4.57% in [9] and 5.79% in assay [10].

For the compound `O=C(O[C@H]1CN[C@H](C#Cc2cc3ncnc(Nc4ccc(Cc5ccccc5)cc4)c3s2)C1)N1CCOCC1`, the inhibition is 3.15% in [1]; 1.41% in assay [2]; 1.96% in assay [3]; 2.89% in [4]; 4.01% in assay [5]; 1.71% in assay [6]. Also, the inhibition in assay [7] came out at 1.61%; in assay [8] it was 2.18%; in assay [9], 2.21%; in assay [10], 4.6%.
